According to PubChem BioAssay (Tox21):
Records with an inconclusive call do not appear. Calls of active or inactive are those of the source. Unless noted, calls follow the shape of the dose curve; as a rule, active = well fitted curve in the direction sought with a large enough effect in the repeat runs; inconclusive = weak or mixed curves; inactive = no such curve, though single readings can be large; an effect the other way counts as inactive or inconclusive.

Tests used:
[1] = A CellTox Green Cytotoxicity Assay to monitor cytotoxicity in HEK293 cells - 32 hour (AID 1224881); also: nearly all actives have a fitted effect of over 40% in size
How it was run: (§1)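 Fluorescence intensity, read at 0, 8, 16, 24, 32 and 40 h of compound treatment, reflected dye binding to DNA of dead HEK293 cells; compounds (23 nL, DMSO) were added 5 h after plating cells with reagent.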

[2] = A CellTox Green Cytotoxicity Assay to monitor cytotoxicity in HepG2 cells - 0 hour (AID 1224882); also: nearly all actives have a fitted effect of over 35% in size
How it was run: (§2)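 Using 1536-well format, dye-containing HepG2 suspension was seeded, allowed 5 h at 37 C/5% CO2, dosed by pintool with compounds, positive and negative controls, and imaged for fluorescence across 40 h.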

[3] = A CellTox Green Cytotoxicity Assay to monitor cytotoxicity in HepG2 cells - 32 hour (AID 1224883); also: nearly all actives have a fitted effect of over 50% in size
How it was run: as §2

[4] = A CellTox Green Cytotoxicity Assay to monitor cytotoxicity in HEK293 cells - 8 hour (AID 1224884); also: nearly all actives have a fitted effect of over 35% in size
How it was run: as §1

[5] = qHTS RealTime-Glo MT Cell Viability Assay in HepG2 cells - 16 hour (AID 1224885); also: nearly all actives have a fitted effect of over 50% in size
How it was run: (§3)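 Cells + NanoLuc/prosubstrate dispensed (600 cells/well) → 5 h at 37 C/5% CO2 → compounds in DMSO transferred → 40 h incubation at 37 C, luminescence read at 0, 8, 16, 24, 32, 40 h.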

[6] = qHTS RealTime-Glo MT Cell Viability Assay in HEK293 cells - 24 hour (AID 1224886); also: top concentration of the series differs between compounds; nearly all actives have a fitted effect of over 50% in size
How it was run: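 Tox21 10K qHTS, HEK293, 600 cells/well, RealTime-Glo reagent co-dispensed with cells; 5 h preincubation, compound by pintool, 37 C, luminescence at 0–40 h.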

[7] = qHTS RealTime-Glo MT Cell Viability Assay in HEK293 cells - 8 hour (AID 1224887); also: top concentration of the series differs between compounds; nearly all actives have a fitted effect of over 50% in size
How it was run: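 Viable HEK293 cells reduce a cell-permeant prosubstrate; the product diffuses out and is consumed by NanoLuc in the medium to give light. Compounds went in after a 5 h incubation and plates were read over the treatment course.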

[8] = A CellTox Green Cytotoxicity Assay to monitor cytotoxicity in HEK293 cells - 16 hour (AID 1224888); also: nearly all actives have a fitted effect of over 35% in size
How it was run: as §1

[9] = qHTS RealTime-Glo MT Cell Viability Assay in HepG2 cells - 0 hour (AID 1224889); also: nearly all actives have a fitted effect of over 50% in size
How it was run: as §3

[10] = A CellTox Green Cytotoxicity Assay to monitor cytotoxicity in HepG2 cells - 8 hour (AID 1224890); also: nearly all actives have a fitted effect of over 45% in size
How it was run: as §2

[11] = qHTS assay to identify small molecule antagonists of the estrogen receptor alpha (ER-alpha) signaling pathway using the BG1 cell line in the presence of 0.1 nM 17-beta-estradiol - cell viability counter screen (AID 1259241); also: nearly all actives have a fitted effect of over 40% in size
How it was run: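 Cells were plated and left 24 hr, compounds in DMSO were pinned in, 17beta-estradiol was added to 0.1 nM final, and after 22 hr CellTiter-Fluor reagent was added for 30 min before fluorescence was read.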

[12] = qHTS assay to identify small molecule antagonists of the androgen receptor (AR) signaling pathway using the MDA cell line in the presence of 0.5 nM R1881 - cell viability counter screen (AID 1259242); also: nearly all actives have a fitted effect of over 45% in size
How it was run: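 Viability of MDA-kb2 cells was multiplexed with the luciferase AR readout; after 16 hr with compounds and R1881 at 0.5 nM final, CellTiter-Fluor fluorescence was recorded.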

[13] = molecular target: Estrogen receptor (Homo sapiens) (UniProt P03372); assay: qHTS assay to identify small molecule antagonists of the estrogen receptor alpha (ER-alpha) signaling pathway using the BG1 cell line in the presence of 0.1 nM 17-beta-estradiol (AID 1259244); also: nearly all actives have a fitted effect of over 50% in size
Sequence of Estrogen receptor (Homo sapiens) (P03372 whole entry, looked up): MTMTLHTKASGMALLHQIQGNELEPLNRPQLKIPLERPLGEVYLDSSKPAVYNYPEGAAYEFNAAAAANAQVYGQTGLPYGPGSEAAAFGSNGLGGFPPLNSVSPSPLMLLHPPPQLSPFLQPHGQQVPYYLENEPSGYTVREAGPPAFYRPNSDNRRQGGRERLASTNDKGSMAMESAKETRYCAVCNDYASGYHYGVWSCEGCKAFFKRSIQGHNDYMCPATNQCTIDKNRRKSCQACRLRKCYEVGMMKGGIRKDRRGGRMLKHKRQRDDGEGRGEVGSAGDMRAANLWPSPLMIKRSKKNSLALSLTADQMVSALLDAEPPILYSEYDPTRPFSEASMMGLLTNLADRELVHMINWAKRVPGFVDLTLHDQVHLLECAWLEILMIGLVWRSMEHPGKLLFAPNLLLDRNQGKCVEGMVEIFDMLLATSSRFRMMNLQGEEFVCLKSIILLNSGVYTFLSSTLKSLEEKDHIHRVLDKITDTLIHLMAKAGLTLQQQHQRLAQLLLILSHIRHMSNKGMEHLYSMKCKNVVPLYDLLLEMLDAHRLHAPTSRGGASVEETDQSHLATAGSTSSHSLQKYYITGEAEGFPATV
How it was run: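 Estradiol at 0.1 nM (final) stimulates the endogenous ER-alpha of VM7Luc4E2 cells carrying an ERE-driven luciferase; compounds are co-incubated 22 h at 37C and luciferase output quantified by luminescence.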

[14] = qHTS assay to identify small molecule HDAC inhibitors (AID 1259364); also: potency is read from the fitted curve at half-maximal effect;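 also: wild-type HCT-116 cells with endogenous class I/II HDAC activity; nearly all actives have a fitted effect of over 45% in size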
How it was run: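 Read-out: luminescence of HDAC-Glo I/II reagent, 30 min RT, reflecting class I/II deacetylase activity in whole HCT-116 cells pre-exposed 2 h to DMSO-dissolved compounds.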

[15] = qHTS assay to identify small molecule HDAC inhibitors - cell viability counter screen (AID 1259365)
How it was run: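 Counter screen in wild-type HCT-116 cells: compounds dissolved in DMSO are pin-transferred onto overnight-plated cells and left 2hr at 37C. ATP-based CellTiter-Glo luminescence then measures viable cells.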

[16] = qHTS assay to identify small molecule antagonists of the sonic hedgehog signaling (Shh) pathway - cell viability counter screen (AID 1259367); also: nearly all actives have a fitted effect of over 55% in size
How it was run: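 NIH/3T3-derived Gli1-Luc reporter cells (2,000 per well) rested 4 hr at 37 C, then received DMSO compounds plus conditioned medium. After 23 hr of treatment, CellTiter-Fluor was added for 1 hr at 37C and fluorescence read.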

[17] = qHTS assay to identify small molecule agonists of the sonic hedgehog signaling (Shh) pathway - cell viability counter screen (AID 1259366); also: nearly all actives have a fitted effect of over 50% in size
How it was run: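 Cells are plated at 2,000 per well and left 4hr at 37C, 5% CO2 before compound addition. After 23hr of treatment, CellTiter-Fluor reagent is added for 1hr at 37C and fluorescence is measured.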

[18] = qHTS assay to identify small molecule agonists of the sonic hedgehog signaling (Shh) pathway (AID 1259368; calls by dose curve;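 also: NIH/3T3-derived 3T3Gli1-Luc cells carrying a stable Gli1-driven firefly luciferase reporter; series mostly up to about 92 µM; nearly all actives have a fitted effect of over 15% in size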)
How it was run: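 A Gli1 transcriptional response element controlled firefly luciferase in 3T3Gli1-Luc cells. Compounds and a positive control were added 4 hr after plating, and cells were incubated a further 24 hr at 37 C before luminescence detection.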

[19] = qHTS assay to identify small molecule phospholipidosis (PLD) inducers (AID 1259344; active = well fitted curve in the direction sought with a large enough effect; an effect the other way counts as inactive or inconclusive)
How it was run: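 HepG2 cells on collagen I, attached 4 h at 37 C, were co-treated with compound and LipidTOX Red dye for 24 h at 37 C, then fixed with paraformaldehyde plus Hoechst 33342 and imaged by high-content microscopy for phospholipid accumulation.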
% is scaled to controls: 0 for no effect and ±100 for the full control effect.

CCOC(=O)COC(=O)c1ccccc1C(=O)OCC
inactive: outcome [1] | Potency [2] | Potency [3] | outcome [4] | outcome [5] | Potency [6] | Potency [7] | outcome [8] | Potency [9] | outcome [10] | outcome [11] | outcome [12] | outcome [13] | Potency [14] | outcome [15] | Potency [16]

O=C(O)c1cc(C(=O)O)cc(C(=O)O)c1
inactive: outcome [1] | Potency [2] | Potency [3] | outcome [4] | outcome [5] | Potency [6] | Potency [7] | outcome [8] | Potency [9] | outcome [10] | outcome [11] | outcome [12] | outcome [13] | Potency [14] | outcome [15] | Potency [17] | outcome [18]

C1CCC2(CCCCO2)OC1
inactive: outcome [1] | Potency [2] | Potency [3] | outcome [4] | outcome [5] | Potency [6] | Potency [7] | outcome [8] | Potency [9] | outcome [10] | outcome [11] | outcome [12] | outcome [13] | Potency [14] | outcome [15] | Potency [16] | outcome [18]

Cc1ccc(C(=O)c2ccccc2)cc1
inactive: outcome [1] | Potency [2] | Potency [3] | outcome [4] | outcome [5] | Potency [6] | Potency [7] | outcome [8] | Potency [9] | outcome [10] | outcome [11] | outcome [12] | outcome [13] | outcome [15] | Potency [17] | outcome [18]

CC12CCC(C(=O)C1=O)C2(C)C (stereo unspecified)
inactive: outcome [1] | Potency [2] | Potency [3] | outcome [4] | outcome [5] | Potency [6] | Potency [7] | outcome [8] | Potency [9] | outcome [10] | outcome [11] | outcome [12] | Potency [14] | outcome [15] | Potency [17] | Potency [16]

CCN1CCOCC1
inactive: outcome [1] | Potency [2] | Potency [3] | outcome [4] | outcome [5] | Potency [6] | Potency [7] | outcome [8] | Potency [9] | outcome [10] | outcome [11] | outcome [12] | Potency [14] | outcome [15] | Potency [17] | Potency [16] | outcome [18]

CN1CCN(c2cc3c(nn2)Oc2ccccc2N3C)CC1
active: Potency [14] 4.61 µM
inactive: cytotoxicity increase [1] -14.8% [at 15.8 µM] | cytotoxicity [2] 0.041% [at 15.8 µM] | cytotoxicity increase [3] -2% [at 15.8 µM] | cytotoxicity increase [4] -6.06% [at 15.8 µM] | activity change, negative = cytotoxic [5] -5.35% [at 15.8 µM] | activity change, negative = cytotoxicity [6] -1.39% [at 15.8 µM] | activity change, negative = cytotoxicity [7] 0.282% [at 15.8 µM] | activity change [8] -9.75% [at 15.8 µM] | activity change, negative = cytotoxicity [9] -7.1% [at 15.8 µM] | cytotoxicity increase [10] 1.91% [at 15.8 µM] | activity change, negative = cytotoxicity [11] -8.18% [at 19 µM] | viability change, negative = cytotoxic [12] 0.195% [at 19 µM] | outcome [19] | activity change, negative = cytotoxicity [15] 2.56% [at 19 µM] | viability change, negative = cytotoxic [17] 8.2% [at 19 µM] | viability change, negative = cytotoxic [16] 0.668% [at 19 µM] | activity change [18] 5.44% [at 18.9 µM]

[Ca+2]
inactive: outcome [1] | Potency [2] | Potency [3] | outcome [4] | outcome [5] | Potency [6] | Potency [7] | outcome [8] | Potency [9] | outcome [10] | outcome [11] | outcome [12] | Potency [14] | outcome [15] | Potency [17] | outcome [18]

C[C@H]1[C@H](NC(=O)/C(=N/OC(C)(C)C(=O)O)c2csc(N)n2)C(=O)N1S(=O)(=O)O (stereo in doubt)
inactive: outcome [1] | Potency [2] | Potency [3] | outcome [4] | outcome [5] | Potency [6] | Potency [7] | outcome [8] | Potency [9] | outcome [10] | outcome [11] | outcome [12] | outcome [19] | Potency [14] | outcome [15] | Potency [16] | outcome [18]

NCCCC(N)(C(=O)O)C(F)F (stereo unspecified)
inactive: outcome [1] | Potency [2] | Potency [3] | outcome [4] | outcome [5] | Potency [6] | Potency [7] | outcome [8] | Potency [9] | outcome [10] | outcome [11] | outcome [12] | Potency [14] | outcome [15] | Potency [17] | Potency [16] | outcome [18]

CC(C)[C@H]1CC[C@@H](C)CC1=O
inactive: outcome [1] | Potency [2] | Potency [3] | outcome [4] | outcome [5] | Potency [6] | Potency [7] | outcome [8] | Potency [9] | outcome [10] | outcome [11] | outcome [12] | Potency [14] | outcome [15] | Potency [17] | Potency [16] | outcome [18]

CN(C)[C@@H]1C(=O)C(C(=O)NCN2CCCC2)=C(O)[C@@]2(O)C(=O)C3=C(O)c4c(O)cccc4[C@@](C)(O)C3C[C@@H]12 (stereo partly specified)
inactive: outcome [1] | Potency [2] | Potency [3] | outcome [4] | outcome [5] | Potency [6] | Potency [7] | outcome [8] | Potency [9] | outcome [10] | outcome [11] | outcome [12] | outcome [19] | Potency [14] | outcome [15] | Potency [17] | outcome [18]

CCOc1ccccc1OCC
inactive: outcome [1] | Potency [2] | Potency [3] | outcome [4] | outcome [5] | Potency [6] | Potency [7] | outcome [8] | Potency [9] | outcome [10] | outcome [11] | outcome [12] | Potency [14] | outcome [15] | Potency [17] | Potency [16]

C=CN1CCCCCC1=O
inactive: outcome [1] | Potency [2] | Potency [3] | outcome [4] | outcome [5] | Potency [6] | Potency [7] | outcome [8] | Potency [9] | outcome [10] | outcome [11] | outcome [12] | Potency [14] | outcome [15] | Potency [17] | Potency [16] | outcome [18]

CCCCc1nc(Cl)c(CO)n1Cc1ccc(-c2ccccc2-c2nn[nH]n2)cc1
inactive: outcome [1] | Potency [2] | Potency [3] | outcome [4] | outcome [5] | Potency [6] | Potency [7] | outcome [8] | Potency [9] | outcome [10] | outcome [11] | outcome [12] | Potency [14] | outcome [15] | Potency [17] | outcome [18]

Cc1ncc([C@@H](CCCCCCc2ccc3c(n2)NCCC3)CC(=O)O)cn1
inactive: outcome [1] | Potency [2] | Potency [3] | outcome [4] | outcome [5] | Potency [6] | Potency [7] | outcome [8] | Potency [9] | outcome [10] | outcome [11] | outcome [12] | outcome [13] | Potency [14] | outcome [15] | outcome [18]
